Measurements published in PubChem BioAssay AID1233 (SRMLSC, 2008).
Entries with a potency or affinity are not part of this list. Values without a mark were called inactive.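 How the source made its calls: active means a dose-response curve fit returns a half-maximal inhibitory concentration, extrapolated values included; inactive means the fit returns no such concentration.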

target: HMG-CoA reductase [Enterococcus faecalis] (UniProt Q9FD70); experiment: class II HMG-CoA reductase inhibition potency – biochemical, Enterococcus faecalis, confirmation (AID 1233);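 further: 0% = full reaction carrier wells and 100% = background wells lacking mevalonate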; conditions: purified E. faecalis HMGR, NADPH absorbance 340 nm kinetics; series mostly up to 100 µM; inhibition: at the top concentration

Compound | inhibition
O=[N+]([O-])c1ccc(Cl)c(-c2ccc(/C=N/c3c(-c4ccco4)nc4ccccn34)o2)c1 | -2.88%
O=C(CC(=O)NN=C1CCCCCC1)NCc1cccnc1 | -5.13%
CCOC(=O)c1sc(NC(=O)CSc2n[nH]c(CC)n2)nc1C | 1.54%
O=C(O)c1cc(-c2ccc(N3CCOCC3)cc2)nn1-c1ccccc1Cl | -0.41%
O=C(Cc1ccccc1)Nc1ccccc1CO | -3.78%
OCCC1CN(Cc2cccs2)CCN1Cc1ccccc1 (stereo not drawn) | -9.42%
O=C(Nc1ccccc1)C(Cc1ccccc1)NC(=O)C12CC3CC(CC(C3)C1)C2 (stereo not drawn) | -2.25%
CCCSc1nnc2n(N)c(=O)c3ccccc3n12 | -3.93%
COc1cc(/C=C2/C(=O)ON=C2C)ccc1OCc1cccc(F)c1 | 15.7%
CCOC(=O)c1ccc(N(C(=O)c2cnccn2)C(C(=O)NC2CCCCC2)c2cn(C)nc2C)cc1 (stereo not drawn) | -9.54%
COc1ccc(CSc2nnnn2C)cc1[N+](=O)[O-] | -1.1%
CC(NCCC(c1ccccc1)c1ccccc1)c1ccccc1 (stereo not drawn) | -3.54%
c1ccc(-c2nnc(SCc3nnc(-c4cccs4)o3)o2)cc1 | -3.7%
O=C(CCCn1ncn2c(cc3occc32)c1=O)N1CCc2ccccc2C1 | -2.7%
CCOC(=O)c1c(-c2ccccc2)csc1NC(=S)N(CC)CC | 5.86%
CC1=C(C)C(=O)C(N2CCOCC2)=CC1=O | -4.26%
CCOC(=O)c1nnn(-c2ccc(OC)cc2)c1N | -6.25%
CSc1nc(-c2ccc(C)cc2)nc(C(Cl)Cl)n1 | -3.82%
COc1ccc(/C=N/NC(=O)C(C)Sc2ccccn2)cc1[N+](=O)[O-] (stereo not drawn) | -10%

Compound | inhibition
Cc1cnc(NC(=O)c2cc3ccccc3o2)s1 | -5.9%
O=C(COc1cccc(NC(=O)c2ccco2)c1)c1ccc(F)cc1 | 1.51%
Cc1ccsc1C=C1C(=O)c2ccccc2C1=O | -0.95%
COc1ccc(C)cc1NC(=O)C(Sc1nnnn1C)c1ccccc1 (stereo not drawn) | -3.54%
Cc1ccc(S(=O)(=O)N2CCCC2C(=O)Nc2nc3ccccc3s2)cc1 (stereo not drawn) | -3.26%
Cn1nccc1C(=O)N1CCc2ccccc21 | -1.21%
O=C(NCCCn1ccnc1)c1ccc(S(=O)(=O)N2CCOCC2)cc1 | -1.4%
Cc1ccc(/C=C/C(=O)O)cc1S(=O)(=O)NCCCO | -7.91%
CCN(C(=O)CCc1nc(-c2ccccc2F)no1)c1cc(OC)ccc1OC | -4.63%
O=C(Nc1ccc(Oc2ccccc2)cc1)c1ccc(Cn2c(=O)[nH]c3ccsc3c2=O)cc1 | -8.26%
CCC1Oc2ccccc2N(CC(=O)NCc2ccco2)C1=O (stereo not drawn) | -6.06%
CSc1ccccc1C(=O)NCc1ccccc1 | -2.21%
O=C(CNC(=O)c1ccccc1)N/N=C/c1cccs1 | 0.73%
COc1ccc2c(c1)c(=O)c(C(=O)c1ccccc1)cn2Cc1ccc(C)cc1 | -0.52%
O=C(CCS(=O)(=O)c1cccc2nonc12)Nc1cccc2c1CCCC2 | -2.96%
COCc1cc(C)n(CC(=O)OC)c(=O)c1C#N | -0.1%
CC(=O)Nc1cccc(NC(=O)CSc2ccc(-c3cccnc3)nn2)c1 | -0.43%
CCN1C(=O)/C(=C\C=C\c2ccccc2[N+](=O)[O-])SC1=S | -12.6%
Cc1cc(C(=O)NN=C2CCCCC2)c2ccccc2n1 | -3%
